The source made the active and inactive calls. Unless noted, how the calls were made is not given here.
How the values were obtained:
[1] = anti-His antibody binders, primary screen, artefact control for SMM control protein annotation, biochemical, small-molecule microarray, 635 nm fluorescence (AID 1128); conditions: anti-His Alexa647 antibody binding, higher = more signal;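 further: score merges feature fluorescence with signal-to-noise for each printed compound spot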
[2] = test system: Human papillomavirus type 1a E7 protein (residues 1-88); assay: HPV1a E7 small-molecule binders, primary screen, biochemical, small-molecule microarray, residues 1-88, 635 nm (AID 1129); conditions: small-molecule microarray binding, fluorescence 635 nm; higher = more signal
[3] = target: Focal adhesion kinase 1 (Homo sapiens) (UniProt Q05397); assay: small-molecule microarray binders of FAK, primary screen, biochemical, 635/667 nm fluorescence, BSA, DTT (AID 1130); conditions: PTK2 binding, 635 nm fluorescence, higher = more signal;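 further: composite of spot emission at 667 nm and signal to noise over triplicate slides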
[4] = test system: Fibrinogen (Alexa647-labelled); assay: fibrinogen binders on compound microarrays, profiling panel, artefact control for SMM control-protein annotation, biochemical, small-molecule microarray, 635/667 nm fluorescence (AID 1131); conditions: fibrinogen-A647 binding fluorescence, higher = more signal;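 further: z-score merges 667 nm fluorescence with per-spot signal-to-noise over triplicate slides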
[5] = target: Follistatin (Homo sapiens) (UniProt P19883); assay: follistatin binders on small-molecule microarrays, primary screen, biochemical, small-molecule microarray, 635/667 nm fluorescence (AID 1132); conditions: FST binding, 635 nm fluorescence, higher = more signal
[6] = target: Fibroblast growth factor 2 (Homo sapiens) (UniProt P09038); assay: FGF2 binders on small-molecule microarrays, primary screen, biochemical, small-molecule microarray, 635/667 nm fluorescence (AID 1133); conditions: small-molecule microarray binding, FGF2, fluorescence 635/667; higher = more signal
[7] = mitochondrial membrane potential change in A549 cells, profiling panel, cell-based, JC-1 fluorescence, basal, 24 h, 100 nL (AID 1138); conditions: higher = more signal;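 further: A549 lung adenocarcinoma cells under basal conditions with no added stimulus; test concentration not given here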
Lefty1 = Lefty1 binders on small-molecule microarrays, primary screen, biochemical, small-molecule microarray, 635/667 nm fluorescence (AID 1139); conditions: small-molecule microarray binding, fluorescence 635/667; higher = more signal
[8] = test system: wheat germ agglutinin (Triticum aestivum), Alexa647-labelled; assay: wheat germ agglutinin binders on compound microarrays, profiling panel, artefact control for SMM control-protein annotation, biochemical, small-molecule microarray, 635/667 nm fluorescence (AID 1140); conditions: WGA-A647 binding, 635 nm fluorescence, higher = more signal;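 further: score merges 667 nm feature emission with signal to noise over triplicate slides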
[9] = target: Luciferin 4-monooxygenase (Photinus pyralis) (UniProt P08659); assay: firefly luciferase enzyme inhibitors, primary screen, biochemical, luminescence, purified enzyme, 2006 set (AID 1141); conditions: SteadyGlo luminescence, 30 min, higher = more signal, called active from +8 up or from −8 down;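 further: cell-free assay with purified firefly luciferase at 100 ng per well in PBS; test concentration not given here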
[10] = test system: Wnt5a (protein binding on small-molecule microarray); assay: Wnt5a binders on small-molecule microarray, primary screen, biophysical, 635/667 nm fluorescence (AID 1142); conditions: 635 nm fluorescence, higher = more signal;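 further: fluorescence read at 667 nm with signal to noise per printed feature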
[11] = cell viability in Huh7 cells, primary screen, cytotoxicity control for HCV replication inhibitor project, CellTiter-Glo luminescence, basal, 48 h (AID 1143); conditions: Huh7 HCV replicon, higher = more signal, called active from +8 up or from −8 down;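 further: Huh7 hepatoma cells carrying a hepatitis C replication reporter with no stimulus; test concentration not given here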
[12] = P. aeruginosa biofilm formation inhibitors, primary screen, PAO1 strain, BacTiter-Glo luminescence, LB-PBS (AID 1144); conditions: 12 h, higher = more signal
[13] = CREB reporter modulators without forskolin, primary screen, cell-based, PC12, CRE-LacZ reporter, unstimulated (AID 1145); conditions: no forskolin, luminescence, 4.5 h, higher = more signal, called active from +8 up or from −8 down
[14] = CREB reporter modulators under forskolin, primary screen, cell-based, PC12, CRE-LacZ reporter, forskolin-stimulated (AID 1146); conditions: luminescence, 4.5 h, higher = more signal, called active from +8 up or from −8 down;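 further: PC12 cells with 6xCRE LacZ reporter stimulated by forskolin 10 µM; beta-galactosidase reporter signal reflecting CREB driven transcription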
[15] = target: Streptavidin (Streptomyces avidinii) (UniProt P22629); assay: streptavidin binders on small-molecule microarray, primary screen, artefact control for SMM compound annotation, biophysical, 635/667 nm fluorescence (AID 1147); conditions: streptavidin binding, higher = more signal;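 further: signal reflects streptavidin binding to arrayed compounds as a control protein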
[16] = small-molecule binders of probe aInhba, primary screen, biochemical, small-molecule microarray, 635/667 nm fluorescence (AID 1148); conditions: higher = more signal;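 further: score merges 667nm spot fluorescence with signal-to-noise for antibody binding to printed compounds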
Torsin-1A (Homo sapiens) [17] = target: Torsin-1A (Homo sapiens) (UniProt O14656); assay: torsin A binders from cell lysate, primary screen, small-molecule microarray, wild-type, 635/667 nm (AID 1149); conditions: COS7 hTOR1A-WT lysate, 635 nm fluorescence, higher = more signal
Torsin-1A (Homo sapiens) [18] = target: Torsin-1A (Homo sapiens) (UniProt O14656); assay: small-molecule binders of mutant TOR1A in lysate, primary screen, cell lysate, small-molecule microarray, COS7 lysate, 635/667 nm fluorescence (AID 1150); conditions: COS7 hTOR1A mutant lysate, 635 nm fluorescence, higher = more signal;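 further: score pools 667 nm emission and signal to noise measuring lysate protein binding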
[19] = test system: Sonic hedgehog protein (Shh); assay: small-molecule binders of Shh protein, primary screen, biochemical, small-molecule microarray, 635/667 nm fluorescence (AID 1151); conditions: small-molecule microarray binding, 635 nm fluorescence; higher = more signal;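 further: Shh protein binding to compounds spotted on small-molecule microarray slides; score combines spot fluorescence intensity with signal-to-noise across triplicate slides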

Follistatin (Homo sapiens), sequence (P19883 whole entry, looked up): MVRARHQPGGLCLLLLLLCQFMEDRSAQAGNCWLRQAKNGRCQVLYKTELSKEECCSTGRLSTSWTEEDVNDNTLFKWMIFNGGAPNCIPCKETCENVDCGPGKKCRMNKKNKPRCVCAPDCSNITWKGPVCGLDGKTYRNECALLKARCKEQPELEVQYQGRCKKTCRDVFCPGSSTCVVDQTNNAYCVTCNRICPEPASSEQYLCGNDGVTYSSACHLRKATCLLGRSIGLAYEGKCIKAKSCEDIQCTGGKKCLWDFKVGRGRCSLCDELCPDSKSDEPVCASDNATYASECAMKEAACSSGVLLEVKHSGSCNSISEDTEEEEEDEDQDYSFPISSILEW
Streptavidin (Streptomyces avidinii), sequence (P22629 whole entry, looked up): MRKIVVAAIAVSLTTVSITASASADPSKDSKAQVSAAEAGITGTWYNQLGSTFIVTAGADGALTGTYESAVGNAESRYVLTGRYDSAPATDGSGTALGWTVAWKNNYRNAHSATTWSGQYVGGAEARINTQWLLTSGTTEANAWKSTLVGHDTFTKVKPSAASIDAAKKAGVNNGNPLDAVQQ
Luciferin 4-monooxygenase (Photinus pyralis), sequence (P08659 whole entry, looked up): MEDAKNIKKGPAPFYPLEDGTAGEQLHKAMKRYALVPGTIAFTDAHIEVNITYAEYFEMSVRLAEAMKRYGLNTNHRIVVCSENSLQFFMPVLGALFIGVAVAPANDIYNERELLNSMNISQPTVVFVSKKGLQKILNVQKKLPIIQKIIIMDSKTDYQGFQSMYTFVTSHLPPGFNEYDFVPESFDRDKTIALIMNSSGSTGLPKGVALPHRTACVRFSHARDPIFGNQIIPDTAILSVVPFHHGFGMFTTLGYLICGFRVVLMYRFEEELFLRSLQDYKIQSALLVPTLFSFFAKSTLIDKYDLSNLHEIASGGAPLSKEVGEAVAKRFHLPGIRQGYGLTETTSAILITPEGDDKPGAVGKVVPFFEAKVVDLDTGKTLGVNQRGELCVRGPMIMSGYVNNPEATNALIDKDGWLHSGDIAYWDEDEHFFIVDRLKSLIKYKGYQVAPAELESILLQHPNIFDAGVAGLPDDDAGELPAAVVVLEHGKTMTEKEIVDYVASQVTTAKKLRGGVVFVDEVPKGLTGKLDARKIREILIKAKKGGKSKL
Focal adhesion kinase 1 (Homo sapiens), sequence (Q05397 whole entry, looked up): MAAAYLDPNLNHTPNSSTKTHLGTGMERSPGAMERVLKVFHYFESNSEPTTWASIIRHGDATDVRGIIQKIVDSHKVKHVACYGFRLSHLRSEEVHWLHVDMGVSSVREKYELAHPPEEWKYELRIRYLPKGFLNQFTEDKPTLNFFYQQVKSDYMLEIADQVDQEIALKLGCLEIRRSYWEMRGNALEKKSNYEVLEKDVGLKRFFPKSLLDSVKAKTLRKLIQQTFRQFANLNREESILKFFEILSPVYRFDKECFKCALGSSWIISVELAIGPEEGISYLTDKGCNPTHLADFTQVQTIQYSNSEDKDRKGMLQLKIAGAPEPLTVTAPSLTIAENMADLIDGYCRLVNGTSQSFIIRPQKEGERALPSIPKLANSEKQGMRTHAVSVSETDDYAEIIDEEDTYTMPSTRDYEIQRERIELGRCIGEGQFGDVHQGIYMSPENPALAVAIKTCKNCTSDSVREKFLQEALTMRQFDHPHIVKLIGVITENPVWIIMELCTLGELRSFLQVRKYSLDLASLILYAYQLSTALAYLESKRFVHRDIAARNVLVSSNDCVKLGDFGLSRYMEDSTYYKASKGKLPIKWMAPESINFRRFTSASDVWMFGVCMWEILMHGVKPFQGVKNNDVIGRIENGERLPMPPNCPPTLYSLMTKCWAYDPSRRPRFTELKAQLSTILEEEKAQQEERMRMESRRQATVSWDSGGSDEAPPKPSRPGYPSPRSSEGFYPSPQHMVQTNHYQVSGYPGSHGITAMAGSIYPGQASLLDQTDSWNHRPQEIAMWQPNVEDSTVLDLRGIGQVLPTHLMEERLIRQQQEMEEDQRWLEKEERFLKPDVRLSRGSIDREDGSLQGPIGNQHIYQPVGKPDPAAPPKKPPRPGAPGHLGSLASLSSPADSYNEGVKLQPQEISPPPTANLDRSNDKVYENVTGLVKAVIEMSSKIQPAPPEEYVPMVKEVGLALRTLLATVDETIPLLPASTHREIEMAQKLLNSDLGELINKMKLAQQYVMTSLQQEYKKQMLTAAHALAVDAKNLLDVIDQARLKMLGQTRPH
Torsin-1A (Homo sapiens), sequence (O14656 whole entry, looked up): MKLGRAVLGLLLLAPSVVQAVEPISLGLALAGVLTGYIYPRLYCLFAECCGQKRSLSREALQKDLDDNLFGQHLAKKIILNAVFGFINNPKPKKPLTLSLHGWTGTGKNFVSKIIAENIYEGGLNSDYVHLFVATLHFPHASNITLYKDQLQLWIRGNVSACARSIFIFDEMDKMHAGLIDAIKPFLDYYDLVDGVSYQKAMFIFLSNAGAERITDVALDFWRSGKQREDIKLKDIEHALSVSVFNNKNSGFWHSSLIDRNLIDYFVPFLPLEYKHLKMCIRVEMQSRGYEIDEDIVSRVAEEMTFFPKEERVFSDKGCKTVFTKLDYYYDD
Fibroblast growth factor 2 (Homo sapiens), sequence (P09038 whole entry, looked up): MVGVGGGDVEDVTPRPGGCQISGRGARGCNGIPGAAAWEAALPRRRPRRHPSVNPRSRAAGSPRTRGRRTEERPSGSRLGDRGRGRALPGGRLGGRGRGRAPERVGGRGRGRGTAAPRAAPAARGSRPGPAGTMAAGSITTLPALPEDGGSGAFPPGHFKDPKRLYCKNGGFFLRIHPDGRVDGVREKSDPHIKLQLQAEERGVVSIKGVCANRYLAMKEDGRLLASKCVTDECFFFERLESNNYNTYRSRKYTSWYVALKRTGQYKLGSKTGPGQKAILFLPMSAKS

SMILES | composite z-score [1] | composite z-score [2] | composite z-score [3] | composite z-score [4] | composite z-score [5] | composite z-score [6] | z-score [7] | composite z-score (Lefty1) | composite z-score [8] | z-score [9] | composite z-score [10] | z-score [11] | z-score [12] | z-score [13] | z-score [14] | composite z-score [15] | composite z-score [16] | composite z-score (Torsin-1A (Homo sapiens) [17]) | composite z-score (Torsin-1A (Homo sapiens) [18]) | composite z-score [19]
CC(=O)OC[C@H]1O[C@@H](ON=C(C)CCN2CCc3nc(-c4ccccc4)c(-c4ccccc4)cc3C2)[C@H](OC(C)=O)[C@@H](OC(C)=O)[C@@H]1OC(C)=O | -0.116 | 1.11 | 0.276 | 0.867 | 0.992 | 1.19 | 1.13 | 0.699 | 0.491 | 0.93 (inactive) | 0.344 | -0.228 (inactive) | 0.305 (inactive) | 1.41 (inactive) | 0.0789 (inactive) | 0.65 | 0.134 | 0.054 | 0.257 | 1.12
COc1ccc([Si](C)(C)[C@H]2[C@H](CC(=O)N3CCC[C@H]3CO)O[C@@]3(C(=O)N(Cc4cccc(N5C(=O)COc6ccccc65)c4)c4ccccc43)[C@@H]2C)cc1 | 0.514 | 0.885 | 0.392 | -0.07 | 0.727 | 1.68 | 4.31 | 0.994 | -0.32 | -2.36 (inactive) | 0.156 | -2.16 (inactive) | -0.201 (inactive) | 7.18 (inactive) | -1.22 (inactive) | 0.0527 | -0.157 | 0.419 | 0.889 | 1.92
CC(C)NC(=O)[C@@H]1c2ccccc2C(=O)N(CC23CC4CC(CC(C4)C2)C3)[C@H]1c1ccc(CO)cc1 | 0.526 | 1.23 | 0.417 | 0.973 | 1.35 | 0.615 | 0.689 | 0.822 | 0.298 | 0.892 (inactive) | 0.0678 | -4.06 (inactive) | -2.1 (inactive) | -0.0259 (inactive) | -0.607 (inactive) | 0.969 | 0.0569 | 0.508 | 0.561 | 1.54
C=C(COC)/C(=C/C[C@H](OC(=O)c1ccncc1)c1ccc(CO)o1)c1cc(C(=O)OC)ccc1OC | 1.38 | 1.12 | -0.113 | -0.0921 | 1.22 | 1.32 | -0.713 | 1.14 | 0.113 | -0.448 (inactive) | 0.868 | -0.0528 (inactive) | -1.27 (inactive) | 0.0422 (inactive) | 0.877 (inactive) | -0.24 | -0.003 | 0.787 | 0.366 | 1.62
CO[C@H]1COC(=O)CC=C[C@H](C)[C@@H](NS(=O)(=O)c2ccc(C)cc2)COC(=O)CC=C[C@@H]1C | 2.79 | 0.0835 | 0.0018 | 0.0607 | 0.932 | 0.585 | -0.662 | 0.819 | -0.0118 | -0.277 (inactive) | 0.0341 | -1.82 (inactive) | -0.63 (inactive) | -0.971 (inactive) | -0.562 (inactive) | -0.0767 | -0.127 | 0.693 | 0.722 | 0.936
O=C1NC(=O)C2C1C=CC(C(O)Cc1ccccc1)N2Nc1ccccn1 (stereo not given) | 0.596 | 0.45 | 0.116 | 0.353 | 0.194 | 0.512 | 1.78 | -0.174 | 0.639 | -0.523 (inactive) | 0.0926 | -0.151 (inactive) | -0.314 (inactive) | 0.0603 (inactive) | 0.589 (inactive) | 0.125 | -0.0039 | 0.638 | 0.933 | 0.141
C=C(/C(=C/C[C@@H](OC(=O)c1ccncc1)c1ccc(OCCO)cc1)c1cnc2ccccc2c1)C(C)C | 1.03 | 1.13 | -0.616 | 0.806 | 1.43 | 1.17 | 0.809 | 1.5 | 0.976 | -2.06 (inactive) | 0.73 | -8.41 (active) | -0.56 (inactive) | 6.47 (inactive) | -0.209 (inactive) | 0.283 | 0.0108 | 1.55 | 0.815 | 2.11
CC(C)CON=C1[C@H]2CCn3c(=O)n(-c4ccccc4)c(=O)n3[C@H]2[C@H](O)[C@@H]2O[C@H]12 | 0.0684 | 0.118 | 0.164 | 0.571 | 0.504 | 1.03 | -0.0655 | 0.475 | 0.201 | -0.408 (inactive) | 0.134 | 0.893 (inactive) | 0.291 (inactive) | 0.797 (inactive) | 0.148 (inactive) | -0.142 | -0.102 | 0.235 | 0.189 | 0.445
CCN1C(=O)[C@H]2[C@H]3[C@H](O)[C@H](O)CC(=NOCc4ccccc4)[C@@H]3CC[C@H]2C1=O | 0.119 | 0.65 | -0.0096 | 0.306 | 0.276 | 0.232 | 1.89 | 0.538 | 0.0953 | -1.23 (inactive) | -0.0713 | -0.672 (inactive) | 0.855 (inactive) | 1.42 (inactive) | 0.479 (inactive) | -0.0346 | -0.0575 | 0.962 | 0.236 | 0.531
COC(=O)C1=C(C)[C@@H](O)[C@@H](C)[C@H](c2c(OC)c(OC)c(C)c(OC)c2OC)O1 | 0.174 | 0.113 | 0.132 | -1.27 | 0.194 | 0.236 | -0.485 | 0.475 | -0.611 | -0.0386 (inactive) | 0.0023 | -0.0219 (inactive) | 0.148 (inactive) | 2.18 (inactive) | 0.0745 (inactive) | 0.479 | -0.218 | 0.14 | 0.553 | 0.535

From PubChem BioAssay
